Among the data in PubChem BioAssay (NCATS) are Potency and activity change, negative = inhibition values, retold here.

Records with an inconclusive call do not appear. Where a call stands in place of a potency, no number is given. The source made the active and inactive calls. The call rests on the fitted dose curve; in most records, active means well fitted curve in the direction sought with a large enough effect; inconclusive means small, poorly fitted or top-dose-only effect, or another doubt; inactive means no such curve, though single readings can be large; an effect the other way counts as inactive or inconclusive.
Potency means the concentration at half of the fitted maximal effect.

Test system in the first assay: not listed separately
The assay is described as follows: Confirmatory screen GU Rhodamine qHTS for Zika virus inhibitors qHTS (AID 1347157). Further: nearly all actives have a fitted effect of over 70% in size. Conditions: purified enzyme assay, Rhodamine110 substrate fluorescence, 15 min; series mostly up to 114 µM. An outline of the steps: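 A qHTS format was used, with compound concentrations ranging up to 114 microM. Each compound was preincubated with 25 nM NS2B-NS3 protease, and the substrate was then added at 1.5 microM. Curves were fitted with a 4-parameter Hill model.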
For orientation: Quantitative high-throughput screening tests each substance at several concentrations.
For the molecule `CCN1CC2(COC)C3[C@@H](OC)C4C1C3(C1C[C@]3(O)[C@H](OC(=O)c5ccccc5)C1[C@]4(OC(C)=O)[C@@H](O)[C@@H]3OC)[C@H](OC)C[C@H]2O` (some centres not stated), the Potency entry was “inactive”.

In the case of `Oc1cc(Cl)c(Cl)cc1Cl`, the Potency result was “inactive”.

As for `COc1c(C(C)C)cc2c(c1O)[C@@]1(C(=O)O)CCCC(C)(C)C1CC2` (some centres not stated), the Potency is 6.85 µM (active).

Consider `COC(=O)C1(C)CCC(O)C2(C)c3cc(O)c(C(C)C)cc3C(O)C(OC(C)=O)C12` (configuration not stated), for which the Potency is 24.2 µM (active).

The subject of another assay is Zika virus NS2B-NS3 protease (unlinked complex). The assay is described as follows: Primary screen GU Rhodamine qHTS for Zika virus inhibitors: Unlinked NS2B-NS3 protease assay (AID 1347159). Further: nearly all actives have a fitted effect of over 60% in size. Conditions: Recombinant ZIKV NS2B-NS3 protease, Rhodamine110 substrate fluorescence; series mostly up to 107 µM. An outline of the steps: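 In dose–response format, inhibition of unlinked protease (25 nM) was measured with 1.5 microM bis-peptide Rhodamine110 substrate. Aprotinin served as the intraplate control.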
For `CC(=O)OC1CC(O)C(C)(C)C2CC(OC(C)=O)C3(C)C(CCC4(C)C(c5ccoc5)C(=O)C5OC543)C12C` (configuration not stated), the Potency result was “inactive”.

For the molecule `OC1(c2ccc(Cl)cc2)c2ccccc2C2=NCCN21` (configuration not stated), the Potency result is “inactive”.

Take `CCN1CC2(COC)C3[C@@H](OC)C4C1C3(C1C[C@]3(O)[C@H](OC(=O)c5ccccc5)C1[C@]4(OC(C)=O)[C@@H](O)[C@@H]3OC)[C@H](OC)C[C@H]2O` (some centres not stated): the Potency was 89.1 µM (active).

For `C=C1[C@@H]2CC[C@@]3(C)[C@H](c4ccoc4)OC(=O)C[C@]13O[C@H]1CC(=O)C(C)(C)[C@H](C(OC(C)=O)C(=O)OC)[C@]12C` (some centres not stated), the Potency entry is “inactive”.

Regarding `CC[C@H]1CN2CC[C@H]1C[C@H]2[C@H](O)c1ccnc2ccc(OC)cc12`, the Potency result is “inactive”.

Consider `C1=C2CCCN[C@H]2[C@@H]2C[C@H]1[C@H]1CCCCN1C2`, for which the Potency result is “inactive”.

In the case of `COC1C(O)C(C)OC(OC2C(CO)O[C@@H](O[C@@H]3CC4CCC5C(CC[C@]6(C)[C@@H](C7=CC(=O)OC7)CC[C@]56O)[C@@]4(C)[C@H](O)C3)C(O)C2O)C1O` (some centres not stated), the Potency result was “inactive”.

Consider `CC1C/C=C/C(O)C(O)CC/C=C/c2cc(O)cc(O)c2C(=O)O1` (configuration not stated), for which the Potency entry is “inactive”.

In the case of `CC(C)C1(OO)C=C2C(=O)CC3C(C)(C(=O)O)CCCC3(C)C2CC1` (configuration not stated), the Potency entry is “inactive”.

For the molecule `Cc1cccc(NC(=O)N[C@@H]2N=C(c3ccccc3)c3ccccc3N(C)C2=O)c1`, the Potency entry was “inactive”.

As for `Cc1cn(C[C@H](N)C(=O)O)c(=O)n(Cc2cc(-c3ccccc3)sc2C(=O)O)c1=O`, the Potency entry was “inactive”.

With `C=C(C)[C@H]1O[C@H]2CC[C@@]3(C)[C@@](O)(CC[C@H]4[C@@H]5OC(C)(C)[C@H]6C[C@@H]7C(=C)Cc8c(Cl)cc9[nH]c(c5c9c8[C@@]76O)[C@@]43C)[C@]23O[C@@H]3[C@H]1O`, the Potency entry was “inactive”.

Regarding `CO[C@@H]1[C@H](O)[C@@H](O[C@@H]2C[C@H]3CC[C@@H]4C(CC[C@]5(C)[C@@H](C6=CC(=O)OC6)CC[C@]45O)[C@@]3(C)[C@H](O)C2)O[C@H](C)[C@@H]1O[C@@H]1O[C@H](CO)[C@@H](O)[C@H](O)[C@H]1O` (some centres not stated), the Potency result is “inactive”.

Consider `CC(C)[C@@H](CN1CC[C@@](C)(c2cccc(O)c2)[C@@H](C)C1)NC(=O)[C@H]1Cc2ccc(O)cc2CN1`, for which the Potency result was “inactive”.

Regarding `COC1=CC(=O)O[C@@H](CCc2ccccc2)C1`, the Potency entry is “inactive”.

Take `COc1c(C(C)C)cc2c(c1O)[C@@]1(C(=O)O)CCCC(C)(C)C1CC2` (some centres not stated): the Potency is 6.31 µM (active).

On to `CN(C(=O)Cc1ccccc1)C(CN1CCCC1)c1ccccc1` (configuration not stated), for which the Potency result is “inactive”.

`CC(=O)OC1CC(O)C2(C)C(CC(OC(C)=O)C3(C)C2CCC2(C)C(c4ccoc4)C(=O)C4OC423)C1(C)C` (configuration not stated): the Potency entry is “inactive”.

As for `C=CC(C)(O)CC/C=C(\C)C(=O)O[C@H]1[C@H](O)[C@@H](CO)O[C@@H](OC(=O)[C@]23CCC(C)(C)CC2C2=CCC4[C@@]5(C)CC[C@H](O[C@@H]6O[C@H](CO[C@@H]7OC[C@H](O)[C@H](O)[C@H]7O[C@@H]7OC[C@@H](O)[C@H](O)[C@H]7O)[C@@H](O)[C@H](O)[C@H]6O)C(C)(C)C5CC[C@@]4(C)[C@]2(C)CC3)[C@@H]1OC1OC(C)C(O[C@@H]2OC[C@@H](O)[C@H](O[C@@H]3OC[C@@H](O)[C@H](O)[C@H]3O)[C@H]2O)C(O)C1O` (some centres not stated), the activity change, negative = inhibition is 50.7% [at 19.1 µM] (inactive).

As to `CN1[C@@H]2CC[C@H]1CC(OC(=O)C1C=Nc3ccccc31)C2` (some centres not stated), the Potency result was “inactive”.

As to `C/C=C(\C)C(=O)OC1CC2C(C)(C)OC(=O)CC(OC(C)=O)C2(C)C2CC(OC(=O)C(C)C)C3(C)C(c4ccoc4)CC4OC43C12C` (configuration not stated), the Potency entry is “inactive”.

With `CCc1[nH]c2ccc(OC)cc2c1CCN(C)C`, the Potency result was “inactive”.

Consider `COC(=O)C1(C)CCC(O)C2(C)c3cc(O)c(C(C)C)cc3C(O)C(OC(C)=O)C12` (configuration not stated), for which the Potency result is “inactive”.
